Laboratory results as given in PubChem BioAssay (EPA / NIEHS).
Results filed as inconclusive are left out. The source made the active and inactive calls. How the source made its calls, unless noted: active means hit-call score of the fitted dose curve at least 0.9, where 1 is the maximum; inactive means score below 0.9.

Tests used:
CD40, CD40 (gene 958) = test: BSK_SAg_CD40: BioMAP Diversity Plus: SAg Assay for CD40 Biomarker Activity (AID 2283088); details: primary human HUVEC with PBMC; actives raise or lower the signal
How it was run: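 HUVEC/PBMC co-culture, 24 h post-dose; CD40 by ELISA, fluorescence intensity; bidirectional fit vs DMSO negative control.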

CD69, CD69 (gene 969) = test: BSK_SAg_CD69: BioMAP Diversity Plus: SAg Assay for CD69 Biomarker Activity (AID 2283089); details: primary human HUVEC with PBMC; actives raise or lower the signal;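 on AC50: cell surface CD69 protein quantified by ELISA with fluorescence detection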
How it was run: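 Endothelial/PBMC co-culture; chemical added; 24 h incubation; CD69 ELISA with fluorescence detection; bidirectional fit vs DMSO.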

[1] = read-out: Monocyte Chemoattractant Protein-1 (MCP1), CCL2 (gene 6347); test: BSK_SAg_MCP1: BioMAP Diversity Plus: SAg Assay for Monocyte Chemoattractant Protein-1 (MCP1) Biomarker Activity (AID 2283090); details: primary human HUVEC with PBMC; actives raise or lower the signal
How it was run: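 MCP-1 levels in the endothelial–PBMC SAg co-culture were quantified by ELISA at 24 h post-dosing; both increases and decreases versus DMSO scored. Cytotoxicity monitored by SRB total protein in parallel cultures.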

[2] = read-out: E-selectin (Homo sapiens) (UniProt P16581); test: BSK_SAg_Eselectin: BioMAP Diversity Plus: SAg Assay for Eselectin Biomarker Activity (AID 2283091); details: primary human HUVEC with PBMC; actives raise or lower the signal
How it was run: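 E-selectin ELISA readout at 24 h post-dosing in human umbilical vein endothelial cell/PBMC co-culture; gain or loss of signal fitted relative to DMSO baseline.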

[3] = read-out: Monokine induced gamma interferon (MIG), CXCL9 (gene 4283); test: BSK_SAg_MIG: BioMAP Diversity Plus: SAg Assay for Monokine induced gamma interferon (MIG) Biomarker Activity (AID 2283092); details: primary human HUVEC with PBMC; actives raise or lower the signal
How it was run: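 Measures CXCL9 protein by ELISA in a human vascular primary-cell co-culture (umbilical vein endothelium with PBMC) 24 h after chemical addition. Activity is scored up or down from the DMSO control.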

[4] = BSK_SAg_PBMCCytotoxicity: PBMC Cytotoxicity Assessment in the BioMAP Diversity Plus: SAg Assay (AID 2283093); details: primary human HUVEC with PBMC;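 further: PBMC viability measured as Alamar Blue reduction fluorescence at 546/580 nm; fitted both ways against DMSO so a hit may be loss or gain of signal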;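 on AC50: PBMC superantigen activated with SEB plus TSST-1 one hour after compound addition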
How it was run: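 Human umbilical vein endothelial cells co-cultured with PBMC; PBMC (75,000/well) pre-treated with compound 1 h, then activated with SEB and TSST-1 (20 ng/mL final each) for 90 h. Alamar Blue added 6 h, fluorescence 546/580 nm; bidirectional fit versus DMSO.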

[5] = read-out: Interleukin-8 (IL8), CXCL8 (gene 3576); test: BSK_SAg_IL8: BioMAP Diversity Plus: SAg Assay for Interleukin-8 (IL8) Biomarker Activity (AID 2283094); details: primary human HUVEC with PBMC; actives raise or lower the signal
How it was run: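 ELISA read-out of IL-8 in a primary human vascular co-culture (umbilical vein endothelium plus PBMC), taken 24 h after compound addition. Values derive from bidirectional fits against DMSO negative controls.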

[6] = BSK_SAg_Proliferation: Cell Proliferation Assessment in the BioMAP Diversity Plus: SAg Assay (AID 2283095); details: primary human HUVEC with PBMC;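 further: relative cell number as total protein by SRB absorbance in sub-confluent culture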
How it was run: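 Cells (endothelium plus PBMC, human primary) were dosed with chemical, cultured 96 h, fixed in 10% TCA and stained with 0.1% SRB. Absorbance at 560 nm gave relative protein, fitted bidirectionally relative to DMSO.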

[7] = BSK_SAg_SRB: Viability Assessment in the BioMAP Diversity Plus: SAg Assay (AID 2283096); details: primary human HUVEC with PBMC;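 further: cells read one day after compound addition; hits may be either gain or loss of signal compared with DMSO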
How it was run: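 Endothelial/PBMC primary human co-culture; compound 24 h; fix 10% TCA, stain 0.1% SRB, A560; protein content as cytotoxicity proxy; bidirectional curve fit, DMSO = baseline.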

[8] = target: human CYP19A1, CYP19A1 (gene 1588) (UniProt P11511); test: NVS_ADME_hCYP19A1: NovaScreen (NVS) CYP450-related Enzyme Activity (ADME) Assay for human CYP19A1 (AID 2283098; active means hit-call score of the fitted dose curve at least 0.9, where 1 is the maximum;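 on AC50: potency for inhibitors seen as loss of fluorescent enzyme signal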)
How it was run: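 Cell-free enzyme assay with recombinant protein and a specific fluorogenic substrate, read by fluorescence intensity 0.5 h after dosing. Primary screen ran in duplicate at 10 uM; actives were retested in concentration series. Loss of signal versus acetonitrile baseline.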

[9] = target: human CYP1A2, CYP1A2 (gene 1544) (UniProt P05177); test: NVS_ADME_hCYP1A2: NovaScreen (NVS) CYP450-related Enzyme Activity (ADME) Assay for human CYP1A2 (AID 2283102; active means hit-call score of the fitted dose curve at least 0.9, where 1 is the maximum;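 further: potency for inhibition since loss of fluorescence marks reduced CYP1A2 activity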)
How it was run: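 Fluorescence-intensity enzyme activity read-out, taken 0.5 h post-dosing, using insect-cell-derived recombinant CYP1A2 and specific fluorescent substrate. Acetonitrile served as negative control/baseline. Single-concentration duplicate screen at 10 uM, then concentration-response follow-up.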

[10] = target: Cytochrome P450 2C18 (Homo sapiens) (UniProt P33260); test: NVS_ADME_hCYP2C18: NovaScreen (NVS) CYP450-related Enzyme Activity (ADME) Assay for human CYP2C18 (AID 2283103)
How it was run: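 Cell-free recombinant human CYP2C18 with fluorogenic substrate; fluorescence intensity read 0.5 h after dosing. Single-point screen at 10 uM in duplicate, then concentration-response up to 20 uM; loss of signal fitted against acetonitrile baseline.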

[11] = target: human CYP2C9, CYP2C9 (gene 1559) (UniProt P11712); test: NVS_ADME_hCYP2C9: NovaScreen (NVS) CYP450-related Enzyme Activity (ADME) Assay for human CYP2C9 (AID 2283108; active means hit-call score of the fitted dose curve at least 0.9, where 1 is the maximum)
How it was run: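 Cell-free assay of recombinant human CYP2C9 produced in Sf9 cells, with enzyme activity read by fluorescence intensity 0.75 h after compound addition. Loss of signal versus an acetonitrile negative control indicates inhibition. Primary screen used 10 uM in duplicate; actives were retested in concentration series.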

[12] = target: human CYP2B6, CYP2B6 (gene 1555) (UniProt P20813); test: NVS_ADME_hCYP2B6: NovaScreen (NVS) CYP450-related Enzyme Activity (ADME) Assay for human CYP2B6 (AID 2283101; active means hit-call score of the fitted dose curve at least 0.9, where 1 is the maximum)
How it was run: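 Recombinant protein, specific fluorescent substrate, read at 1 h post-dosing. Primary: single 10 uM, duplicate; follow-up: concentration series. Activity = signal loss vs acetonitrile baseline, with positive and negative controls on every plate.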

[13] = target: human CYP4F12, CYP4F12 (gene 66002) (UniProt Q9HCS2); test: NVS_ADME_hCYP4F12: NovaScreen (NVS) CYP450-related Enzyme Activity (ADME) Assay for human CYP4F12 (AID 2283111; active means hit-call score of the fitted dose curve at least 0.9, where 1 is the maximum)
How it was run: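 Cell-free fluorescence assay of recombinant human CYP4F12 activity on a specific substrate, read 0.5 h after dosing. Primary screen in duplicate at 10 uM, then concentration series for actives; loss of signal fitted against acetonitrile negative control.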

Measured: AC50

Sequence of E-selectin (Homo sapiens) (P16581 whole entry, looked up): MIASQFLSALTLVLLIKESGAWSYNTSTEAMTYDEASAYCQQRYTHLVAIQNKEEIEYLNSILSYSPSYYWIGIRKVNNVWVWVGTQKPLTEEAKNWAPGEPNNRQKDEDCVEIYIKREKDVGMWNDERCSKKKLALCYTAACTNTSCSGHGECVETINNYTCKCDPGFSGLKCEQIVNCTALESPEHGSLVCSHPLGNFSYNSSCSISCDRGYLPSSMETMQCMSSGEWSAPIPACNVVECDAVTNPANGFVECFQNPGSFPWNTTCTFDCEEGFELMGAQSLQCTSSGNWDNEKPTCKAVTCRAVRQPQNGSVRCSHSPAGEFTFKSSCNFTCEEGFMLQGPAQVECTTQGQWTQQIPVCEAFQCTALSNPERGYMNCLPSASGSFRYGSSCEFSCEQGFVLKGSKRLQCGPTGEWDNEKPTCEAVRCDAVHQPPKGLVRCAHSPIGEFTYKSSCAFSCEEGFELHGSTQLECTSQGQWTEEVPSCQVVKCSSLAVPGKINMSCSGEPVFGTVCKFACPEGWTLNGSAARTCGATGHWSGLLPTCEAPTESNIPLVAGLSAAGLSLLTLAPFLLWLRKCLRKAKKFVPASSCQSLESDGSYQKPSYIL
Sequence of human CYP19A1, CYP19A1 (gene 1588) (P11511 whole entry, looked up): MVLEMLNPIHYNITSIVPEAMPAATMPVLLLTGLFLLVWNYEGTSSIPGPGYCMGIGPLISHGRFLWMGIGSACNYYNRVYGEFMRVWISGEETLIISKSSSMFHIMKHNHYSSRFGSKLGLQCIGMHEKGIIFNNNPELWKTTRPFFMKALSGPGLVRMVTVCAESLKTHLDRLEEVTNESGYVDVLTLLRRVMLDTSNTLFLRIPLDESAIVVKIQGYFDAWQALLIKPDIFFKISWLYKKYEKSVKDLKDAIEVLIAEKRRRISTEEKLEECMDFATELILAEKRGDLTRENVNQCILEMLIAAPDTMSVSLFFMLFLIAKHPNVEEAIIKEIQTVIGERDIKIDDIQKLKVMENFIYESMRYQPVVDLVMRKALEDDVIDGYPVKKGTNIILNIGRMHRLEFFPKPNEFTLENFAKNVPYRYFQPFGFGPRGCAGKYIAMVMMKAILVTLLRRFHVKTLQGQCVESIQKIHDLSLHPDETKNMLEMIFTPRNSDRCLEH
Sequence of human CYP2C9, CYP2C9 (gene 1559) (P11712 whole entry, looked up): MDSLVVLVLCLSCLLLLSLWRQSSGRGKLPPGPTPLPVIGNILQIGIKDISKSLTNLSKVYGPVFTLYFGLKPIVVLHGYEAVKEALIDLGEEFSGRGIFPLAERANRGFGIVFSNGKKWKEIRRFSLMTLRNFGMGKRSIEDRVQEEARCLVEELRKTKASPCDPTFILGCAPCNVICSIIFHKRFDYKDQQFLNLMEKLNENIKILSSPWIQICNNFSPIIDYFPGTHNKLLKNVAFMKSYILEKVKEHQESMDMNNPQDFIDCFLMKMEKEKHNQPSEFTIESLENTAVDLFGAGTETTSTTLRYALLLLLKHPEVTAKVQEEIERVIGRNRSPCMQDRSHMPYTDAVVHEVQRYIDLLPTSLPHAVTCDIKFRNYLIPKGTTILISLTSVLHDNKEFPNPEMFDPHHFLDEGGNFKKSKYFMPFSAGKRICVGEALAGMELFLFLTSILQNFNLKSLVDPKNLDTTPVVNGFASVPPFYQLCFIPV
Sequence of Cytochrome P450 2C18 (Homo sapiens) (P33260 whole entry, looked up): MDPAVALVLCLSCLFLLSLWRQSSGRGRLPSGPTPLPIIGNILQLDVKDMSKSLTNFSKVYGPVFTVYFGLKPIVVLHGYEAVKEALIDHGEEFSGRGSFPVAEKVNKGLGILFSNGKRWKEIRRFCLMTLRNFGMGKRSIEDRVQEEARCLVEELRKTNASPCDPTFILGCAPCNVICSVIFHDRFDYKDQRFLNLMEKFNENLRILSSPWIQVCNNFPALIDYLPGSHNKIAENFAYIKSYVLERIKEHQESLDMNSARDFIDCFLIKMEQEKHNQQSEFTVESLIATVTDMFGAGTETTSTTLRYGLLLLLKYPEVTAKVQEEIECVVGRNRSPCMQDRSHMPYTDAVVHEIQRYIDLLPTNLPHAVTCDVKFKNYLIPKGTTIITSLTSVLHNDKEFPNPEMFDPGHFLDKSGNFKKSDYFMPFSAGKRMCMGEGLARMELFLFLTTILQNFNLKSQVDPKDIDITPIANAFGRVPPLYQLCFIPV
Sequence of human CYP1A2, CYP1A2 (gene 1544) (P05177 whole entry, looked up): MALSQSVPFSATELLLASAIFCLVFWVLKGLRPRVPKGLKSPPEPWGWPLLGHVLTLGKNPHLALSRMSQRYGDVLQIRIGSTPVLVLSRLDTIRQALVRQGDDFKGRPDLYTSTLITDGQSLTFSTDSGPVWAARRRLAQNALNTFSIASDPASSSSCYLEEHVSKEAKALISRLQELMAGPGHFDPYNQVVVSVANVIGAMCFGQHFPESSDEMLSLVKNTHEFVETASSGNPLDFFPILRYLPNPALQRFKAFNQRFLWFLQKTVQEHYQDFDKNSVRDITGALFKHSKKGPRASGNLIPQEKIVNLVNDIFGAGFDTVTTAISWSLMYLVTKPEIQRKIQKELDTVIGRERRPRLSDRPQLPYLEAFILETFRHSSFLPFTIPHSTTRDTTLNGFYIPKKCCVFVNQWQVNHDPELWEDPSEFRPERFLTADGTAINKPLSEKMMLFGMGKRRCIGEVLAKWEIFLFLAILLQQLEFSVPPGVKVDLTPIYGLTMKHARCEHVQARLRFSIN
Sequence of human CYP4F12, CYP4F12 (gene 66002) (Q9HCS2 whole entry, looked up): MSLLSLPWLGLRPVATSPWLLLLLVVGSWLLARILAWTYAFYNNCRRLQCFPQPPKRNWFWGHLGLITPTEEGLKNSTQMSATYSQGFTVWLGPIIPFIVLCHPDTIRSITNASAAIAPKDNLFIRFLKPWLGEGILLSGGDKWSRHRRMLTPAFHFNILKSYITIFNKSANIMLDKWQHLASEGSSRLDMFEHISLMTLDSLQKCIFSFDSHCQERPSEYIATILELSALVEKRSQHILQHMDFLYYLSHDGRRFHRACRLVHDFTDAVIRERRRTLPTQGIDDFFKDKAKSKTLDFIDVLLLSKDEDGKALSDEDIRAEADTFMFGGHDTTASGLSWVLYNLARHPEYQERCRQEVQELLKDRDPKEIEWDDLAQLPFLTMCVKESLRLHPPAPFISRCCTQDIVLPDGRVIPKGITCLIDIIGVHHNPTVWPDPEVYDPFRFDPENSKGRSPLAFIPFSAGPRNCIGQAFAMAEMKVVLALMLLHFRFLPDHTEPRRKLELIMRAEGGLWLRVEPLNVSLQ
Sequence of human CYP2B6, CYP2B6 (gene 1555) (P20813 whole entry, looked up): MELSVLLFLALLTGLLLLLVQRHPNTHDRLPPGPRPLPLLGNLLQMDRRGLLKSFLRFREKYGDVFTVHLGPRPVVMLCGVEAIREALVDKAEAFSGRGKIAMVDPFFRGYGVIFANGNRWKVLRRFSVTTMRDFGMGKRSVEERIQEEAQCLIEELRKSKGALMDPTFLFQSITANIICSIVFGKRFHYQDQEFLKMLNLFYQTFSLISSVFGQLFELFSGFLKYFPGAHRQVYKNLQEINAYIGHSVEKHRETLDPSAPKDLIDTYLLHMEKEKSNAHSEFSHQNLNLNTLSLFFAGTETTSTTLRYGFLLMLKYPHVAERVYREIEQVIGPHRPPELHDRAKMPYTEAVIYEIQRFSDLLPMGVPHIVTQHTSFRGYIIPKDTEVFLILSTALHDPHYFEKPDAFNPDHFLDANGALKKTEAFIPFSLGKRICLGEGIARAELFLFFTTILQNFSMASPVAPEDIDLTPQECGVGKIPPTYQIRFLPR

CNC(=O)Oc1cccc2ccccc12
active: [4] 15.9 µM | [6] 22.4 µM | [9] 5.35 µM
not listed: [10] | [11] | [12] | [13]
inactive: all other assays above

CCOc1cc(C(C)(C)C)ccc1C1COC(c2c(F)cccc2F)=N1 (stereo unspecified)
active: CD40, CD40 (gene 958) 15.8 µM | CD69, CD69 (gene 969) 20.5 µM | [1] 28.5 µM | [2] 16.5 µM | [3] 36.1 µM | [4] 28.9 µM | [5] 18.6 µM | [6] 11.9 µM | [7] 22.1 µM
inactive: [10]

CO/N=C(/C1=NOCCO1)c1ccccc1Oc1ncnc(Oc2ccccc2Cl)c1F
active: CD40, CD40 (gene 958) 14.9 µM | CD69, CD69 (gene 969) 9.36 µM | [1] 27.2 µM | [2] 12.7 µM | [3] 34.7 µM | [4] 1.98 µM | [5] 11 µM | [6] 15.8 µM | [7] 18.3 µM | [10] 0.933 µM

CC(C)=CC1C(C(=O)OCc2coc(Cc3ccccc3)c2)C1(C)C (stereo unspecified)
inactive: CD40, CD40 (gene 958) | [3] | [7]
active: CD69, CD69 (gene 969) 11.4 µM | [1] 20 µM | [2] 16.6 µM | [4] 5.08 µM | [5] 12.7 µM | [6] 15.7 µM | [8] 0.444 µM | [11] 5.84 µM

CSC(=O)c1c(C(F)F)nc(C(F)(F)F)c(C(=O)SC)c1CC(C)C
active: CD40, CD40 (gene 958) 34 µM | [1] 13.9 µM | [2] 13.1 µM | [4] 27.6 µM | [5] 12.7 µM | [6] 28.6 µM | [7] 14.6 µM | [9] 3.3 µM
inactive: CD69, CD69 (gene 969) | [3]

O=C1C2CC=CCC2C(=O)N1SC(Cl)(Cl)Cl (stereo unspecified)
inactive: CD40, CD40 (gene 958) | CD69, CD69 (gene 969) | [3] | [7] | [8]
active: [2] 26.2 µM | [4] 32.6 µM | [5] 25.3 µM | [6] 28.7 µM | [9] 6.89 µM | [11] 10 µM

CCCCC(O)(Cn1cncn1)c1ccc(Cl)cc1Cl (stereo unspecified)
active: [2] 22.5 µM | [6] 29.9 µM | [12] 1.07 µM | [10] 1.59 µM | [11] 0.554 µM | [13] 2.52 µM
not listed: [8] | [9]
inactive: all other assays above

COC(=O)N(C(=O)N1CO[C@@]2(C(=O)OC)Cc3cc(Cl)ccc3C2=N1)c1ccc(OC(F)(F)F)cc1
inactive: [2] | [3] | [4] | [11]
active: CD40, CD40 (gene 958) 5.46 µM | CD69, CD69 (gene 969) 6.93 µM | [1] 5.47 µM | [5] 5.25 µM | [6] 7.29 µM | [7] 5.59 µM
